Experimental data from PubChem BioAssay AID588814 (The Scripps Research Institute Molecular Screening Center, 2011).
Out of some 360,000 compounds screened, about 1,200 (0.33%) were called active. What follows is part of a selection rich in actives, with near analogues and random picks from the rest. Unmarked numbers belong to inactive results.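 Rule for the calls: active = activation above the run's mean compound activation plus 3 SD (cut at about 16% in these data); inactive = the rest.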

target: Muscarinic acetylcholine receptor M1 (Homo sapiens) (UniProt P11229); assay: CHRM1 activation via calcium signal – Fluo-8 calcium fluorescence, CHO-K1 cells, HTS, primary screen (AID 588814); details: CHO-K1 hM1, Fluo-8 calcium fluorescence, agonist mode; at 3 µM; hits give high values; 0% DMSO, 100% acetylcholine EC100;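 note: peak over basal fluorescence ratio within a 140 s kinetic read after compound addition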
Sequence (P11229 whole entry, looked up): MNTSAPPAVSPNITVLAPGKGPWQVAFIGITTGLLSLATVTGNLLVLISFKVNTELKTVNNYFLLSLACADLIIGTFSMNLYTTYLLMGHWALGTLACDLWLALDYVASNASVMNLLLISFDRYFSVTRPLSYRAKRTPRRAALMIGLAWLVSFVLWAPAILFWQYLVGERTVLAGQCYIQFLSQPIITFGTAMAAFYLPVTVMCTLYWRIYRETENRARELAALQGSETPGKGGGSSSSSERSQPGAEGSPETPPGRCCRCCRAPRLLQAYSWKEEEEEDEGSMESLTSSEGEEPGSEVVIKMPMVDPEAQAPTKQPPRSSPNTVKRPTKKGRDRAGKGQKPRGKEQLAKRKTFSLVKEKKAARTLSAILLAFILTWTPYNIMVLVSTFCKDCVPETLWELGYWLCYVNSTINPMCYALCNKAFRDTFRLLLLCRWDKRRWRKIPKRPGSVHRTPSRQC

Row | Structure (SMILES) | activation
1 | CC(=O)Nc1ccc(OC(=O)COc2ccc(Br)cc2)cc1 | -5.95%
2 | CN1C=CC=C/C1=C1\SC(=S)N(Cc2ccccc2)C1=O | -13.4%
3 | COc1ccc(CCCc2nnc(SCc3nc4ccccc4c(=O)[nH]3)n2C)cc1 | -15.5%
4 | Cc1ccc(C2(C)NC(=O)N(CC(=O)Nc3ccccc3C(=O)N3CCCCC3)C2=O)cc1 (centres undefined) | 0.58%
5 | Cc1occc1-c1nnc(SCC(=O)NC2(C#N)CCCC2)n1C | -1.84%
6 | COc1cccc(CNCCc2c[nH]c3ccccc23)c1OCc1ccccc1F | 16.5% (active)
7 | O=C(CC1SCCNC1=O)Nc1ccc(Cl)cc1 (centres undefined) | -4.53%
8 | CCOC(=O)C1CCCN(CCSc2ccc(C)cc2)C1 (centres undefined) | -6.73%
9 | CC(C)(C)OC(=O)N/N=C/c1cn(-c2ccccc2)nc1-c1cccnc1 | 24% (active)
10 | CCc1ccc(NC(=O)N2CCc3ccccc3C2)cc1 | -5.56%
11 | CCN(CC)C(=O)C1=C(C)N(Cc2ccc(OC)cc2)C(=O)C(CC(=O)NCc2ccco2)C1 (centres undefined) | -7.01%
12 | O=C(Nc1ccc2ccccc2c1)/C(=C\c1ccc2c(c1)OCO2)NC(=O)c1ccco1 | -10.2%
13 | COc1ccc(CNC(=O)c2nnn(CC(=O)Nc3cc(C)cc(C)c3)c2N)cc1 | -1.24%
14 | CCCNC(=O)CCn1nc(-c2ccccc2)c2ccccc2c1=O | -3.19%
15 | CC(=O)Oc1ccc(Cn2c(C)c(C(=O)NCc3ccc(C#N)cc3)sc2=O)cc1 | 33% (active)
16 | COc1ccc(C(C#N)=C2C=CC(=NO)c3ccccc32)cc1 | -8%
17 | CCc1nc2ccc(C(=O)N(C)CCN(C)C)cn2c1N(CC)CCOC | -6.84%
18 | CC(=O)Nc1cc(-c2ccccc2F)cn2c(-c3cccc(C(F)(F)F)c3)cnc12 | -3.25%
19 | O=C(Nc1ccc(Cl)cc1)N1CCc2[nH]c3ccccc3c2C1 | 21.6% (active)
20 | CCOCCCN1C(=O)C2C(C(=O)Nc3ccc(OCC)cc3)C3C=CC2(O3)C1C(=O)NC1CCCCC1 (centres undefined) | -6.34%
21 | CC(=NNC(=O)c1ccncc1)c1ccc(Cl)c(Cl)c1 | -2.06%
22 | O=C(NCCCN1CCCC1=O)C(=O)NCC1OCCN1S(=O)(=O)c1ccc(Br)cc1 (centres undefined) | -4.08%
23 | CC(C)CC(=O)NC(=S)NCc1ccccc1 | -7.45%
24 | CN1C(=O)c2cccc3c(N)ccc(c23)C1=O | 118% (active)
25 | OC(c1ccc(F)cc1)c1ncc(-c2cccc(C(F)(F)F)c2)[nH]1 (centres undefined) | 6.15%
26 | N#CC1(NC(=O)COC(=O)CCN=C2NS(=O)(=O)c3ccccc32)CCCCC1 | -0.14%
27 | Cc1cc(NC(=O)CSc2nc3c(cc2C#N)CCCCC3)no1 | -4.15%
28 | Cn1nc(C(F)(F)F)c2cc(NC(=O)OCC(C)(C)C)sc21 | -6.85%
29 | NC(=O)c1ccc(NC(=O)COC(=O)c2c3c(nc4ccccc24)/C(=C\c2ccc4c(c2)OCO4)CCC3)cc1 | 38.3% (active)
